Only some compounds are listed: those with a hit (about 3.5% of all), similar ones and a draw of the others.
Mtb FBA inh – Mtb FBA enzyme inhibitors, primary screen, biochemical, fluorescence, strain H37Rv. Fructose-bisphosphate aldolase (Mycobacterium tuberculosis (strain ATCC 25618 / H37Rv)), …. purified M. tuberculosis FBA, fluorescence read-out. inhibition, % at 1 µM. actives 2.3% (n = 360,000);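 note: 0% = vehicle and 100% = reference inhibitor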
Rv3671c protease – Rv3671c serine protease inhibitors, primary screen, biochemical, fluorescence polarization, M. tuberculosis H37Rv. actives 0.048% (n = 320,000). P9WHR9. inhibition, % at 5.96 µM; in the data active = inhibition above about 38%;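 note: extracellular domain of Rv3671c used as enzyme; 0% = enzyme with DMSO and 100% = no enzyme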
Target sequence (P9WHR9 whole entry, looked up, the tested form may be a part): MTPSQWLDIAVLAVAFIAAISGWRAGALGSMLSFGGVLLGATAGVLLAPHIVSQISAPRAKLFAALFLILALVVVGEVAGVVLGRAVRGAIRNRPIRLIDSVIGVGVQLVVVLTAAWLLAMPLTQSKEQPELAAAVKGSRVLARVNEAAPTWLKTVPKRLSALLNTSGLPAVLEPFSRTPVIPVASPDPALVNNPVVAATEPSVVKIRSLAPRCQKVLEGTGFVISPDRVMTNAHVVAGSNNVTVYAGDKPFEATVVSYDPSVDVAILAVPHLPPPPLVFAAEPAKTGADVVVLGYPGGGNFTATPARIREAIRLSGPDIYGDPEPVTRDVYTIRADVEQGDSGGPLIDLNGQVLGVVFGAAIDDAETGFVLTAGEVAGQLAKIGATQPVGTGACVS
GDH-TPI counter-1 – GDH-TPI coupling enzyme inhibitors, primary screen, artefact control for M. tuberculosis FBA inhibitor project, biochemical, absorbance, full deck. inhibition, % at 4.8 µM. actives 1.2% (n = 360,000). GDH-TPI coupled enzyme counterscreen, NADH absorbance. AID 588335, 2011; in the data active = inhibition above about 30%;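 note: 0% = DMSO wells and 100% = wells lacking the enzyme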
UGM FP inh – M. tuberculosis UGM enzyme inhibitors, primary screen, biochemical, fluorescence polarization, single point; UDP-galactopyranose mutase (Mycobacterium tuberculosis (strain ATCC 25618 / H37Rv)), …; purified UGM, fluorescence polarization probe displacement; inhibition, % at 10 µM; actives 0.06% (n = 320,000); AID 504406, 2011; in the data active = inhibition above about 10%, passing the limit was not always enough
Mtb FBA confirm – M. tuberculosis aldolase blockers, biochemical, fluorescence, strain H37Rv, confirmation; shares compounds with Mtb FBA inh; purified M. tuberculosis FBA, fluorescence read-out; inhibition, % at 1 µM; actives 78% (n = 5,600); AID 651616, 2012;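 note: 0% = vehicle wells and 100% = reference inhibitor wells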
GDH-TPI counter-2 – GDH-TPI coupling enzyme inhibitors, artefact control for M. tuberculosis FBA inhibitor project, biochemical, fluorescence, high throughput | shares compounds with Mtb FBA inh | GDH-TPI coupled enzyme counterscreen | inhibition, % at 1 µM | actives 81% (n = 5,600); in the data active = inhibition above about 10%
* hit, by the source's call; · = no result given; + = active, no number. Cut-off read from the data, not from the text of the source, unless noted: active = inhibition above about 27%; inactive = the rest.

SMILES | Mtb FBA inh | Rv3671c protease | GDH-TPI counter-1 | UGM FP inh | Mtb FBA confirm | GDH-TPI counter-2
Oc1ccccc1CNc1cnc2ccccc2c1 | 40* | 0 | 13 | 1 | 5 | 3
N#Cc1nc(-c2ccccc2)oc1NCCN1CCCCC1 | 81* | -1 | -9 | 1 | 67* | 68*
O=C1CCN(Cc2ccccc2)CCN1CCO | 6 | 2 | 10 | 5 | · | ·
COc1cc2sc(-c3ccc(S(C)(=O)=O)cc3)c(C#CCO)c2cc1OC | 54* | -4 | 27 | 2 | 112* | 87*
COc1ccc(C2C(C#N)=C(C)NC3=C2C(=O)CC(C)(C)C3)cc1 (configuration not stated) | 17 | -7 | 13 | -1 | · | ·
COc1ccc(-c2ccc(C(=O)NCc3ccc(N(C)C)cc3)c3occc23)c(C)c1 | 0 | · | 1 | · | · | ·
O=C(CN1CCOCC1)NN=Cc1ccc([N+](=O)[O-])o1 | -2 | · | 29 | · | · | ·
CCOCCCNC(=S)NCCCNc1nc2c(C)cc(C)cc2cc1C#N | 38* | · | 6 | · | + | 147*
CCC1C(=O)N=C(SCC(=O)Nc2ccc(C)cc2)N(c2ccccc2)C1=O (configuration not stated) | -1 | 2 | -9 | -1 | · | ·
COC(=O)c1ccc(/C=N/n2c(C)nc3ccccc3c2=O)cc1 | 3 | -4 | 5 | -1 | · | ·
CCCCCC(=O)Nc1ccc2oc(-c3cccnc3)nc2c1 | 84* | -5 | 4 | 2 | 47* | 44*
COc1ccccc1C(=O)NNC(=O)c1ccc(NS(=O)(=O)c2cccs2)cc1 | -1 | -13 | 8 | -2 | · | ·
C[C@H](CO)N1C[C@H](C)[C@@H](CN(C)S(=O)(=O)c2ccccc2)Oc2c(NC(=O)NC3CCCCC3)cccc2C1=O | -1 | 4 | -1 | -2 | · | ·
Cc1ccc(NC(=O)NCCCN2CCCC2=O)c(C)c1 | 5 | -1 | -5 | -1 | · | ·
CCc1cc2c(=O)c(-c3ccc4c(c3)OCO4)coc2c(CN(C)C)c1O | 23 | 0 | 28 | -5 | · | ·
CCN(CC)C(=O)c1ccc2nc3ccccc3nc2c1 | -2 | 0 | 11 | 2 | · | ·
COc1ccc(C(CC(=O)O)NC(=O)COc2cc(C)ccc2C)cc1OC (configuration not stated) | 2 | 1 | 7 | -2 | · | ·
COc1ccc(C=O)cc1OS(=O)(=O)c1ccc(NC(C)=O)cc1 | -1 | 5 | 1 | 0 | · | ·
CC1=CN(S(=O)(=O)c2ccc(C)cc2)C[C@@H]2c3ccccc3N(S(=O)(=O)c3ccc(C)cc3)[C@H]12 | 0 | · | -2 | · | · | ·
CCCC[n+]1ccn(-c2nc3ccccc3nc2[N-]S(=O)(=O)c2ccccc2)c1 | 33* | 6 | 14 | 1 | + | 197*
C=CCn1c(-c2ccccc2)nc(=S)c2c1CCCC2 | 4 | -3 | -5 | -4 | · | ·
Cn1ccnc1-c1ccc(-c2nccn2C)cc1 | 52* | 1 | -7 | -2 | + | 186*
C(=C\c1nc2ccccc2[nH]1)/c1ccccc1 | 32* | -6 | 37* | 1 | + | +
O=C(O)C1(c2ccccc2)CCN(S(=O)(=O)c2cccc(Cl)c2)CC1 | 1 | 8 | 5 | 0 | · | ·
Cc1nc2ccc(NC(=O)N3CCOCC3)cc2nc1C | 43* | -11 | 9 | 0 | + | 147*
SMILES | Mtb FBA inh | Rv3671c protease | GDH-TPI counter-1 | UGM FP inh | Mtb FBA confirm | GDH-TPI counter-2
CCOC(=O)c1ccc(NC(=S)P(=O)(c2ccccc2)c2ccccc2)cc1 | -3 | · | 4 | · | · | ·
O=c1cc(Nc2ccc3c(c2)OCCO3)[nH]c(=O)n1-c1ccc(Cl)cc1 | 33* | 4 | 6 | -2 | 78* | 69*
COc1ccc2cc(C(=O)C3CCCN(C(=O)CCc4ccccn4)C3)ccc2c1 (configuration not stated) | 96* | 6 | 9 | 0 | 94* | 62*
CCCc1cc(=O)oc2cc(C)cc(OC(C)C(=O)NCC(O)c3ccccc3)c12 (configuration not stated) | 76* | 0 | 2 | 0 | 3 | 0
COC(=O)C1=C(C)NC(=S)N(C(C)=O)C1c1ccc(OC)c(OC)c1 (configuration not stated) | -4 | 0 | 11 | 1 | · | ·
CCN1C(=NCCc2cccs2)N[C@@H](c2cccs2)C(C(=O)OC)=C1C | 0 | 4 | 2 | -1 | · | ·
COc1ccccc1-c1cc(NC=O)c2ncc(-c3ccc(S(C)(=O)=O)cc3)n2c1 | 104* | · | 19 | · | + | +
O=C(c1cc(-c2ccc(Cl)s2)nc2ccccc12)N1CCCC1 | 58* | 0 | 10 | 1 | 155* | 144*
O=C(NNc1nc2cc3c(cc2s1)OCCO3)c1ccc(F)cc1 | 2 | 10 | 1 | -3 | · | ·
CCc1cc(=O)oc2cc(OCC(=O)N3CCC(C(N)=O)CC3)ccc12 | 23 | 6 | 12 | 4 | · | ·
Cc1oc2c(CN3CCCCC3C)c(O)ccc2c(=O)c1-c1ccc(Br)cc1 (configuration not stated) | 108* | · | 11 | 0 | 118* | 97*
COc1ccc(COCC(O)CN2CCC(CN3C(=O)c4cccc5cccc(c45)C3=O)CC2)cc1OC (configuration not stated) | 30* | -9 | 14 | -3 | -1 | -2
COCOc1ccc(-c2cc(=O)c3c(OCOC)cc(OCOC)cc3o2)cc1 | 64* | 4 | 21 | -1 | 106* | 64*
Cc1ccc(S(=O)(=O)N2CCC(C(=O)NNC(=O)c3ccccc3O)CC2)cc1C | 30* | 14 | -4 | 1 | + | +
CCc1c(C)nc2cc(-c3cccc(Br)c3)[nH]n2c1=O | 8 | -2 | 15 | 0 | · | ·
CCOC(=O)c1ccc(NC(=O)NC2=NCCS2)cc1 | 2 | · | 6 | · | · | ·
Cc1cccc(C)c1C(O)c1ncc(-c2ccc(F)cc2)[nH]1 (configuration not stated) | 5 | · | 4 | · | · | ·
Nc1ccccc1C(=O)NCCCN1CCOCC1 | 67* | -5 | 9 | 2 | 76* | 76*
CCN1CCN(CCNC(=O)c2ccc3nc(-c4cccc(C)c4)c(-c4cccc(C)c4)nc3c2)CC1 | 30* | -4 | 18 | -1 | 59* | 51*
COc1ccc2oc(C(=O)NCCN3CCOCC3)c(C)c2c1OC | 102* | -2 | 11 | 1 | + | 186*
COc1cc2cc(C(=O)O)n(C)c2c(OC)c1OC | 59* | -7 | 10 | 5 | 68* | 61*
CCOC(=O)CC1(C)NC(=O)c2c(C)sc(C(=O)OCC)c2N1 (configuration not stated) | 55* | 0 | 17 | -1 | 2 | -2
Cc1ccc(-n2nc3ccc(N)cc3n2)cc1Cl | 28* | -14 | 6 | 3 | 59* | 47*
CCc1nc(N2CCN(C(C)=O)CC2)c(C#N)c2c1COC(C)(C)C2 | 36* | 2 | 1 | 0 | 3 | -1
Oc1ccc(-c2nccs2)cc1 | 47* | · | 18 | · | 108* | 86*

Screening results deposited in PubChem by several laboratories.
